# Results reported in paper PMC5540273 (PLoS ONE, 2017).
# Tests used:
# Details in all cases: concentration: 1 μM, replicates: in singlicate; n = 1
# FGFR4 = system: FGFR4
# FGR = system: FGR
# FLT1 = system: FLT1
# FLT3-autoinhibited = system: FLT3-autoinhibited
# FLT3 = system: FLT3
# FLT4 = system: FLT4
# FRK = system: FRK
# FYN = system: FYN
# GAK = system: GAK
# GCN2(Kin.Dom.2,S808G) = system: T1, GCN2(Kin.Dom.2,S808G)
# T1 construct: gene EIF2AK4
# 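Also: KINOMEscan kinase panel screen.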
SMILES,%Inh (FGFR4) [%],%Inh (FGR) [%],%Inh (FLT1) [%],%Inh (FLT3-autoinhibited) [%],%Inh (FLT3) [%],%Inh (FLT4) [%],%Inh (FRK) [%],%Inh (FYN) [%],%Inh (GAK) [%],"%Inh (GCN2(Kin.Dom.2,S808G)) [%]"
O=C(NCCCN1CCCC1=O)c1cnc(NCc2cc(Cl)ccc2Cl)nc1NC1CCNCC1,0,1,0,0,0,7,0,6,0,0
Cl.c1ccc(Cn2ncc3cc(Nc4ncnc5ccccc45)ccc32)cc1 [GW273749],5,31,17,7,0,8,0,36,23,0
O=C(Nc1ccccc1)Nc1ccc(Oc2ccc3nccn3n2)cc1,63,19,51,0,25,6,0,0,0,16
Cl.c1ccc(Cn2ccc3cc(Nc4ncnc5ccccc45)ccc32)cc1 [GW275568],8,21,24,11,0,8,0,25,25,0
Oc1ccc2ncnc(Nc3ccc(OCc4ccccc4)cc3)c2c1 [GI262866],66,4,29,0,60,21,0,7,0,15
Fc1cccc(COc2ccc(Nc3ncnc4nn5ccccc5c34)cc2Cl)c1 [GW689066],0,4,20,0,0,0,0,0,0,0
Cn1ccc2ncnc(Oc3ccc(NC(=O)Nc4cccnc4)c(Cl)c3)c21,0,0,2,0,0,37,0,0,0,0
NC(=O)c1sc(-n2cnc3ccccc32)cc1OCc1ccccc1F [GSK1024306],19,0,40,2,0,27,11,24,24,0
CC(C)(C)OC(=O)NC1CCCN(c2cc(-c3ccc4c(N)n[nH]c4c3)nc(N)n2)C1 (stereo not drawn) [GSK2286096],14,4,9,0,0,0,2,26,42,0
COc1cc2ncnc(Nc3ccc(OCc4ccccc4Br)c(Cl)c3)c2cc1OC.Cl [GI261590],9,43,23,0,0,0,6,0,0,24
O=C(CCO)NCCn1ccc2ncnc(Nc3ccc(Oc4cccc(C(F)(F)F)c4)c(Cl)c3)c21,0,5,0,0,0,0,0,0,0,0
CC(C)(C)c1ccc(-n2cnc3c(N)ncnc32)cc1 [SKF-97263],10,30,7,17,6,15,0,2,9,11
COC(=O)c1c(-c2ccccc2)c2cc(Cl)ccc2c(=O)n1Cc1ccc(S(C)(=O)=O)cc1,6,0,0,2,0,8,22,0,100,0
Nc1nccc2scc(-c3ccc4c(c3)CCN4C(=O)Cc3cc(F)ccc3F)c12 [GSK2587663],7,40,37,0,0,0,11,12,0,13
CNc1nccc(-c2c(-c3ccc(F)cc3)ncn2CCCN2CCOCC2)n1 [SB-222516],0,10,1,14,15,5,0,0,0,0
CCn1c(-c2ccncc2)nc2cnccc21 [SB-735216],11,3,4,20,15,5,0,19,13,12
Fc1cccc(COc2ccc(Nc3ncnc4sc(-c5ccc[nH]5)cc34)cc2Cl)c1 [GW707818],12,3,22,7,0,3,0,45,4,0

SMILES,%Inh (FGFR4) [%],%Inh (FGR) [%],%Inh (FLT1) [%],%Inh (FLT3-autoinhibited) [%],%Inh (FLT3) [%],%Inh (FLT4) [%],%Inh (FRK) [%],%Inh (FYN) [%],%Inh (GAK) [%],"%Inh (GCN2(Kin.Dom.2,S808G)) [%]"
COc1ccc(Nc2nccc(N3CCC(NC(=O)Nc4ccc5c(c4)OCO5)C3)n2)cc1 (stereo not drawn) [GSK1379745],4,28,37,0,45,12,14,3,11,2
FC(F)(F)c1ccc(-c2nn3ncccc3c2-c2ccnc(Nc3cccc(C(F)(F)F)c3)n2)cc1 [GW828205],3,58,12,0,0,8,0,0,0,0
Cl.O=S(=O)(c1cccc(F)c1)c1ccc(Nc2ncnc3cc(Br)sc23)cc1Cl [GSK306886],30,24,20,0,0,98.1,0,41,3,0
O=C(c1ccc(-c2cc(-c3c[nH]nc3-c3ccccn3)ccn2)cc1)N1CCCC1 [GW792479],0,17,18,0,8,0,0,5,33,0
Cc1ccc(C)c(NC(=O)NCCNc2ccnc(Nc3ccc(F)cc3)n2)c1 [GSK1379878],0,4,24,0,0,0,0,0,0,0
Cn1cc(-c2ccc3c(c2)CCN3C(=O)Cc2cccc(C(F)(F)F)c2)c2c(N)ncnc21 [GSK2606414],0,0,31,3,28,22,0,13,3,5
CCc1nc(-c2cccc(N(C)S(=O)(=O)c3ccccc3)c2)c(-c2ccnc(Nc3ccc(N4CCN(C(C)=O)CC4)nc3)n2)s1 [GSK1645895],0,73,24,18,0,14,0,40,85,4
Clc1ccc(-c2cc(-c3c[nH]nc3-c3ccccn3)ccn2)cc1 [GW681251],13,11,20,0,0,0,0,10,74,7
Cl.Cl.c1ccc(-c2cc3ccncc3cc2OC2CCNCC2)cc1 [GSK1122999],30,23,28,0,4,22,0,44,12,11
COc1cc2c(Nc3cccc(NC(=O)c4ccccc4)c3)ncnc2cc1OCCCN1CCOCC1 [GSK223810],3,0,61,0,6,28,17,24,16,0
Nc1nc(-c2ccc3c(N)n[nH]c3c2)cc(N2CCC[C@@H](C(=O)Nc3ccccc3)C2)n1.O=C(O)C(F)(F)F.O=C(O)C(F)(F)F [GSK2288359],8,15,6,29,0,0,0,38,0,0
Clc1cc(Nc2ncnc3cc[nH]c23)ccc1OCc1ccccn1,4,24,0,5,7,0,15,0,3,0
C[C@H]1CC[C@@H](C(=O)Nc2ccccc2)CN1c1cc(-c2ccc3c(N)n[nH]c3c2)nc(N)n1 [GSK2283293],0,27,13,0,0,4,5,0,0,0
CC(C)N1CCC(n2cnc(-c3ccc(F)cc3)c2-c2ccnc(N)n2)CC1 [SB-223132],0,16,0,0,0,0,1,0,2,0
COc1ccc(-c2oc3ncnc(N)c3c2-c2ccc(OC)cc2)cc1 [SB-589132],3,43,21,18,13,12,17,46,48,41
Clc1cccc(-c2nc(Nc3ccncc3)c3ccccc3n2)c1 [GW873004],0,55,34,0,17,52,29,0,3,0
